In experiment [1] the test system is Vero E6 infected with SARS-CoV-2. Put plainly: morphology score (similarity to uninfected cells); higher = more like uninfected cells. To be noted: 24 h.
For experiment [2] the test system is unchanged. Put plainly: SARS-CoV-2 infection rate relative to infected DMSO; higher = more infection, active = 60 or less. The note with it: 24 h.

The compound `CN1C(=O)N(c2cc(Cl)cc(Cl)c2)C(=O)[C@@]1(C)Cc1ccc(Br)cc1` (10 µM) displayed a morphology score in experiment [1] of 0.25. Also, the SARS-CoV-2 infection rate in experiment [2] is 96.5% (inactive).
In the same order, the values of `CC(=O)OCC(=O)[C@@]12OC(C)(C)O[C@@H]1C[C@H]1[C@@H]3C[C@H](F)C4=CC(=O)C=C[C@]4(C)[C@@]3(F)[C@@H](O)C[C@@]12C` [fluocinonide] (10 µM) are 0.184 and 104% (inactive).
In the same order, the values of `O=C(O)Cc1cccnc1C(=O)O` [homoquinolinic-acid] (10 µM) are 0.0575 and 102% (inactive).
In experiment [1], `Cn1ncc(Cl)c1-c1cc(C(=O)N[C@H](CN)Cc2ccc(F)c(F)c2)oc1Cl` [uprosertib] (10 µM) returned a morphology score of 0.441. The SARS-CoV-2 infection rate in experiment [2] was 96.5% (inactive).
On the same counts, the results for `C[C@H](CSC(=O)c1ccccc1)C(=O)N1C[C@@H](Sc2ccccc2)C[C@H]1C(=O)O` [zofenopril-calcium] (10 µM) are 0.0896 and 104% (inactive).
On the same counts, the results for `CC(C)(C)c1cc(/C=C(\C#N)C(N)=S)cc(C(C)(C)C)c1O` [tyrphostin-AG-879] (0.833333 µM) are 0.166 and 102% (inactive).
In the same order, the values of `CN(C)c1ccc(/C=C2\C(=O)Nc3ccccc32)cc1` (10 µM) are 0.175 and 101% (inactive).
As for `COC(=O)C1=C(C)NC(C)=C(C(=O)OC)C1c1ccccc1[N+](=O)[O-]` [nifedipine] (10 µM), in experiment [1], the morphology score was -0.0637. In experiment [2], the SARS-CoV-2 infection rate is 106% (inactive).
On the same counts, the results for `CCCC(=O)O[C@]1(C(=O)CO)CC[C@H]2[C@@H]3CCC4=CC(=O)CC[C@]4(C)[C@H]3[C@@H](O)C[C@@]21C` [hydrocortisone-butyrate] (10 µM) are -0.0651 and 102% (inactive).
As to `COc1c(Nc2ccc(S(C)(=O)=O)nc2C)ncnc1OC1CCN(C(=O)OC(C)C)CC1` (10 µM), the morphology score in experiment [1] is -0.00778. In addition, the SARS-CoV-2 infection rate in experiment [2] was 100% (inactive).
In the same order, the values of `C[C@@H]1CC[C@@]2(OC1)O[C@H]1C[C@H]3[C@@H]4CC=C5C[C@@H](O)CC[C@]5(C)[C@H]4CC[C@]3(C)[C@H]1[C@@H]2C` [diosgenin] (10 µM) are 0.114 and 106% (inactive).
On the same counts, the results for `O=C1CCC[C@@H]2[C@H]3C[C@@H](CN12)[C@@H]1CCCCN1C3` [lupanine] (10 µM) are -0.065 and 102% (inactive).
On the same counts, the results for `N[C@@H](Cc1cc(CP(=O)(O)O)cc(-c2ccccc2Cl)c1)C(=O)O` (10 µM) are 0.0155 and 97.5% (inactive).
Consider `OCCN1CCN(CCCN2c3ccccc3Sc3ccc(Cl)cc32)CC1` [perphenazine] (0.833333 µM), for which the morphology score in experiment [1] is -0.0186. Besides, in experiment [2], the SARS-CoV-2 infection rate is 109% (inactive).
In the case of `COc1ccccc1OC(=O)C(C)c1ccc(CC(C)C)cc1` (stereo not given) [metoxibutropate] (10 µM), the morphology score in experiment [1] was determined as 0.217. Moreover, the SARS-CoV-2 infection rate in experiment [2] was 101% (inactive).
The compound `Oc1ccc([C@@H]2Oc3ccc(O)cc3[C@@H]3CCC[C@@H]32)cc1` [erteberel] (10 µM) had a morphology score in experiment [1] of 0.0963. Further, in experiment [2], the SARS-CoV-2 infection rate is 113% (inactive).
On the same counts, the results for `CCOC(=O)[C@@H](N)Cc1ccc(-c2cc(O[C@H](c3ccc(Cl)cc3-n3ccc(C)n3)C(F)(F)F)nc(N)n2)cc1` [telotristat-ethyl] (10 µM) are 0.343 and 95.5% (inactive).
In the same order, the values of `CCCCCCCCCCCCCCSCC(=O)O` [tetradecylthioacetic-acid] (10 µM) are -0.0649 and 112% (inactive).
On the same counts, the results for `Cc1ccc(/C=C2/C(=O)C3(C)CCC2C3(C)C)cc1` (stereo not given) [3-(4-methylbenzylidene)camphor] (10 µM) are -0.0397 and 114% (inactive).
As for `O=C(O)[C@H]1CN(C/C=C/P(=O)(O)O)CCN1` [midafotel] (10 µM), in experiment [1], the morphology score is 0.0949. For the same compound, the SARS-CoV-2 infection rate in experiment [2] was 89% (inactive).
On the same counts, the results for `COc1ccc(OC)c2c(=S)c3ccccc3[nH]c12` (10 µM) are -0.0609 and 106% (inactive).
In the same order, the values of `N[C@@H]1[C@H]2CN(c3nc4c(cc3F)c(=O)c(C(=O)O)cn4-c3ccc(F)cc3F)C[C@@H]12` [trovafloxacin] (10 µM) are 0.276 and 108% (inactive).
On the same counts, the results for `Cc1cccc(CN2CCN(C(c3ccccc3)c3ccc(Cl)cc3)CC2)c1` (stereo not given) [meclizine] (10 µM) are 0.0755 and 108% (inactive).
With `CCC(=O)OCC(=O)[C@@]1(OC(=O)CC)[C@@H](C)C[C@H]2[C@@H]3CCC4=CC(=O)C=C[C@]4(C)[C@@]3(F)[C@@H](O)C[C@@]21C` (10 µM), in experiment [1], the morphology score was determined as 0.138. For the same compound, in experiment [2], the SARS-CoV-2 infection rate was 104% (inactive).
On the same counts, the results for `CC[C@@]1(O)C(=O)OCc2c1cc1n(c2=O)Cc2c-1nc1cc(F)c(C)c3c1c2[C@@H](N)CC3` [exatecan-mesylate] (0.833333 µM) are 0.0535 and 110% (inactive).
On the same counts, the results for `C[C@H]1[C@@H](O)O[C@@H]2O[C@@]3(C)CC[C@H]4[C@H](C)CC[C@@H]1[C@@]24OO3` (10 µM) are 0.225 and 84% (inactive).
As to `COc1cc(NS(=O)(=O)c2ccc(N)cc2)nc(OC)n1` [sulphadimethoxine] (10 µM), the morphology score in experiment [1] was -0.00223. Further, in experiment [2], the SARS-CoV-2 infection rate was 103% (inactive).
On the same counts, the results for `C/C(=C\C(N)C(=O)O)CP(=O)(O)O` (stereo not given) (10 µM) are 0.064 and 110% (inactive).
On the same counts, the results for `CNC(=O)[C@H](Cc1c[nH]c2ccccc12)NC(=O)[C@@H](CC(=O)NO)CC(C)C` [ilomastat] (10 µM) are -0.0294 and 114% (inactive).
On the same counts, the results for `Cn1nnnc1SCC1=C(C(=O)O)N2C(=O)[C@@H](NC(=O)[C@H](OC=O)c3ccccc3)[C@H]2SC1` [cefamandole-nafate] (10 µM) are 0.0598 and 102% (inactive).
`CSc1ccc(C(=O)N[C@@H]2CCCC[C@@H]2NC(=O)CNC(=O)c2cc(C(F)(F)F)ccc2NC(=O)NC(C)C)cc1` (10 µM) had a morphology score in experiment [1] of 0.07. In addition, in experiment [2], the SARS-CoV-2 infection rate is 93.5% (inactive).
Take `C[C@](O)(COc1ccc(C#N)cc1)C(=O)Nc1ccc(C#N)c(C(F)(F)F)c1` [ostarine] (10 µM): the morphology score in experiment [1] was determined as 0.0725. The SARS-CoV-2 infection rate in experiment [2] is 112% (inactive).
On the same counts, the results for `CCC[C@H]1C(=O)N2C(N(C)C)=Nc3ccc(C)cc3N2C1=O` [azapropazone] (10 µM) are 0.165 and 94% (inactive).
On the same counts, the results for `CC(O)CC(=O)O` (stereo not drawn) [beta-hydroxybutyrate] (10 µM) are -0.0603 and 116% (inactive).
For `O=C(Nc1cccnc1)N1CCC(Cc2cccc(Oc3ccc(C(F)(F)F)cn3)c2)CC1` (0.833333 µM), the morphology score in experiment [1] was determined as 0.191. Moreover, the SARS-CoV-2 infection rate in experiment [2] is 95.5% (inactive).
For the compound `O=C1[C@@H]2[C@H]3CC[C@H](C3)[C@@H]2C(=O)N1C[C@@H]1CCCC[C@H]1CN1CCN(c2nsc3ccccc23)CC1` [lurasidone] (10 µM), the morphology score in experiment [1] came to 0.0507. The SARS-CoV-2 infection rate in experiment [2] was 96.5% (inactive).
Regarding `CCc1cc(-c2[nH]nc(C)c2-c2ccc3c(c2)OCCO3)c(O)cc1O` (0.833333 µM), the morphology score in experiment [1] turned out to be 0.075. Further, the SARS-CoV-2 infection rate in experiment [2] was 114% (inactive).
In the same order, the values of `CCOCCOc1ccccc1C(N)=O` [etosalamide] (10 µM) are 0.0693 and 104% (inactive).
On the same counts, the results for `c1ccc2c(c1)CN1CCCC1=N2` [desoxypeganine] (10 µM) are 0.169 and 94.5% (inactive).
In the same order, the values of `COc1cc(C(C)=O)ccc1OCCCN1CCC(c2noc3cc(F)ccc23)CC1` [iloperidone] (10 µM) are -0.112 and 111% (inactive).
`c1ccc2sc(SN3CCOCC3)nc2c1` [N-oxydiethylenebenzothiazole-2-sulfenamide] (10 µM) yielded a morphology score in experiment [1] of -0.00631. Besides, the SARS-CoV-2 infection rate in experiment [2] was 104% (inactive).
As for `CCS(=O)(=O)N1CC(CC#N)(n2cc(-c3ncnc4[nH]ccc34)cn2)C1` [baricitinib] (10 µM), the morphology score in experiment [1] came out at 0.418. Further, the SARS-CoV-2 infection rate in experiment [2] was 112% (inactive).
In the same order, the values of `O=C(OC[C@H]1O[C@@H](OC(=O)c2cc(O)c(O)c(OC(=O)c3cc(O)c(O)c(O)c3)c2)[C@H](OC(=O)c2cc(O)c(O)c(OC(=O)c3cc(O)c(O)c(O)c3)c2)[C@@H](OC(=O)c2cc(O)c(O)c(OC(=O)c3cc(O)c(O)c(O)c3)c2)[C@@H]1OC(=O)c1cc(O)c(O)c(OC(=O)c2cc(O)c(O)c(O)c2)c1)c1cc(O)c(O)c(OC(=O)c2cc(O)c(O)c(O)c2)c1` [tannic-acid] (10 µM) are -0.112 and 114% (inactive).
In the same order, the values of `CC[C@@H](C)Nc1cc(C(=O)N[C@H]2C[C@H]3CC[C@@H](C2)N3c2ccc(C(=O)C3CC3)cn2)c(C)cc1C(N)=O` (10 µM) are 0.188 and 98.5% (inactive).
In the same order, the values of `N=C(N)NCCSSCCNC(=N)N` [guanidinoethyldisulfide-bicarbonate] (10 µM) are 0.0245 and 107% (inactive).
On to `CCN(CC)CCCCN1c2ccccc2Oc2ccc(Cl)cc21` (0.833333 µM), for which, in experiment [1], the morphology score worked out at 0.331. For the same compound, the SARS-CoV-2 infection rate in experiment [2] is 93% (inactive).
Compound `CC1(C)CC(=O)c2c(C(F)(F)F)nn(-c3ccc(C(N)=O)c(N[C@H]4CC[C@H](OC(=O)CN)CC4)c3)c2C1` (10 µM) returned a morphology score in experiment [1] of 0.127. For the same compound, the SARS-CoV-2 infection rate in experiment [2] was 108% (inactive).
On the same counts, the results for `Cc1nccn1CC1CCc2c(c3ccccc3n2C)C1=O` (stereo not given) [ondansetron] (10 µM) are 0.253 and 90% (inactive).
The compound `O=C(NCCCN1CCOCC1)c1cnn2c(-c3ccccc3)cc(-c3ccccc3)nc12` [reversan] (10 µM) came in with a morphology score in experiment [1] of 0.226. The SARS-CoV-2 infection rate in experiment [2] was 98% (inactive).
In the same order, the values of `Cc1ccc(C(C)C)c(O)c1` [thymol] (10 µM) are -0.0243 and 112% (inactive).
On the same counts, the results for `CC[C@]1(O)C[C@@H]2CN(CCc3c([nH]c4ccccc34)[C@@](C(=O)OC)(c3cc4c(cc3OC)N(C)[C@H]3[C@@](O)(C(=O)OC)[C@H](OC(C)=O)[C@]5(CC)C=CCN6CC[C@]43[C@@H]65)C2)C1` [Vinblastine (sulfate)] (0.833333 µM) are -0.0326 and 102% (inactive).
In the same order, the values of `CC(CN(C)C)C(C)(O)Cc1ccc(Cl)cc1` (stereo not given) [clobutinol] (10 µM) are 0.00198 and 109% (inactive).
As to `CCOC(=O)[C@H](Cc1ccccc1)NC(=O)c1cc(Cl)c(OCCN2CCN(C)CC2)c(Cl)c1O` (10 µM), the morphology score in experiment [1] came to 0.414. The SARS-CoV-2 infection rate in experiment [2] is 76.5% (inactive).
On the same counts, the results for `CCN(CC)CCCC(C)Nc1c2ccc(Cl)cc2nc2ccc(OC)cc12` (stereo not given) [mepacrine] (0.833333 µM) are 0.481 and 55.5% (active).
On the same counts, the results for `COC(=O)c1ccccc1O` [methyl-salicylate] (10 µM) are -0.162 and 110% (inactive).
